Laboratory results taken from the supplement of paper PMC6555819.

Key:
Assay in all cases: PBM binding z-score (relative to random genomic background probes); higher = stronger binding; sequences stand for … in GC…GCGATTGACAGCGTAGAATGAAGG
[1] = system: FXR:RXRa (NR concentration 270 nM, RXRa partner concentration 90 nM)
Summary of the method: (§1)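 On custom Agilent 4×180K arrays, double-stranded probes with 34-nt variable regions carried direct-repeat seeds, single-nucleotide variants, half-site ablations or random human genomic background. Ligand-free nuclear receptor dimers were applied for 1 h, and binding was read with antibodies against each partner (one per run). Binding z-scores come from regression-normalized fluorescence, with the random background probes as reference.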

[2] = system: LXRa:RXRa (NR concentration 270 nM, RXRa partner concentration 90 nM)
Summary of the method: as §1

[3] = system: LXRa homodimer (NR concentration 270 nM)
Summary of the method: as §1

[4] = system: LXRb:RXRa (NR concentration 270 nM, RXRa partner concentration 90 nM)
Summary of the method: as §1

[5] = system: LXRb homodimer (NR concentration 270 nM)
Summary of the method: as §1

[6] = system: PPARa:RXRa (NR concentration 270 nM, RXRa partner concentration 90 nM)
Summary of the method: as §1

[7] = system: PPARg:RXRa (NR concentration 180 nM, RXRa partner concentration 90 nM)
Summary of the method: as §1

[8] = system: PPARg:RXRa 270nM:90nM, anti-RXR (NR concentration 270 nM, RXRa partner concentration 90 nM)
Summary of the method: as §1

[9] = system: PPARg:RXRa 30nM:10nM, anti-RXR (NR concentration 30 nM, RXRa partner concentration 10 nM)
Summary of the method: as §1

[10] = system: PPARg:RXRa 90nM:30nM, anti-RXR (NR concentration 90 nM, RXRa partner concentration 30 nM)
Summary of the method: as §1

Sequence	PBM binding z-score [1]	PBM binding z-score [2]	PBM binding z-score [3]	PBM binding z-score [4]	PBM binding z-score [5]	PBM binding z-score [6]	PBM binding z-score [7]	PBM binding z-score [8]	PBM binding z-score [9]	PBM binding z-score [10]
TAGCCTAGGACATGCGGGCCAGTATAGTGTCGGC	-0.531	-0.882	-1.1	-1.16	-1.2	-0.741	0.232	-0.867	-0.747	-0.931
GATACAAGGTCAGCTAGAGGCCAGAGTATGGAAA	5.51	3.77	0.325	2.78	-0.103	4.53	3.95	3.5	1.23	2.18
AGTCAAATTTCATCTAGGTAACGTAAGATATGCT	-0.224	-0.221	0.168	0.0477	0.362	0.347	1.02	0.0693	0.291	0.178
AATACAGGGACATCGTAGGCCAGAGTACGCACAG	-0.0851	-0.29	0.107	-0.465	0.118	-0.329	1.07	-0.124	0.0369	0.0571
CGGACTAGGTCAAAGGACAGTGAAAGGCGACGTA	3.87	2.49	-0.041	1.67	-0.542	4.93	10.2	8.4	8.49	9.55
ATATGTAGGTTACATCCGGGTCATTCTGGCTATG	2.03	3.94	1.66	3.12	0.83	4.43	6.19	4.83	2.69	3.95
ATATGTAGGTTAGGGTCTTTCAGAAAGTAGGGAA	1.38	0.75	0.422	1.37	1.11	3.21	4.93	3.87	1.72	3.03
CGAAGTAGGTCACCAGGACAGTGAAGAGGTTGGA	3.65	2.69	0.0752	2.07	-0.257	5.34	8.79	7.35	4.81	7.02
ATAAGTAGGTTAGGGTCATTCAGAAAGTAGGGAA	4.83	4.27	1.68	4.53	2.04	5.65	8.07	7.06	4.72	7
CGTCCAAGGTCAATGCTAGGCCAGTGAAAGCATT	6.44	4.55	0.299	3.51	0.207	4.74	3.02	4.07	1.14	2.82
CCTAGTTGGTCAAGGTCACACATGCTATAGGTAC	3.87	3.69	2.25	3.88	0.901	4.01	3.24	3.69	1.38	2.96
CCTAGCAGGCGAGGGTCACTCAAGCATTTCGCTT	1.72	1.44	-0.428	1.56	-1.08	2.63	0.461	1.58	-0.298	1.34
GACACAGGGTCAGCTAGAGGCCAGAGTATGGAAA	4.61	2.62	-0.521	2.32	-0.984	4.57	3.5	3.17	0.295	1.71
CGAACTAGGTCAACGGACAGTGAAAGGCGACGTA	3.7	2.16	-0.117	1.22	-0.431	4.75	8.09	6.86	4.42	6.52
ATATGTAGGTTAGGGTCATTGAGAAAGTAGGGAA	4.91	4.11	1.17	4.32	2.74	5.89	7.58	6.31	4.39	5.93
CGAACTAGGTCAGAACAGTACAGTGAAGGATGAT	1.08	0.839	0.06	0.623	-0.447	2.86	5.05	4.39	1.99	3.68
CTTTACGGGTCAAGGTTATAGCACGGGTGGTACG	5.72	4.66	1.01	3.35	0.665	5.26	5.26	5.41	2.59	4.51
CGAACTAGCTCACCAGGACAGTGAAGAGGTTGGA	-0.472	-0.64	-0.125	-0.561	-0.585	-0.517	0.165	-0.517	-0.602	-0.751
ATATGTAGGTAAGGGTCATTCAGAAAGTAGGGAA	4.33	4.17	1.56	4.24	1.45	5.52	7.89	6.82	4.58	6.85
ATATGTAGGTTAGGGGCATTCAGAAAGTAGGGAA	1.64	1.47	0.824	3.01	2.52	3.8	5.77	5.21	2.78	4.77
ATCGAATGGTCGAGGTGAGTATAGAGAAAGGGAA	0.114	-0.0823	-0.329	-0.326	-0.256	0.069	0.444	-0.0117	0.061	0.091
GGAACGAGGGCATTCGAGTTGATAGCATGGCGAT	1.35	1.46	-0.481	-0.0953	-0.345	1.38	0.867	0.479	-0.23	-0.0469
ATATGCAGGTTATCGGGTCATTCAGTTTGCGCAT	3.37	3.44	1.57	3.03	0.832	4.13	4.45	4.25	1.56	3.42
